Source: PubChem BioAssay
Sampled rows, rich in hits. Any-hit rate of the full collection: about 2.6%.
PHOSPHO1 block = PubChem AID 1565; Phosphoethanolamine/phosphocholine phosphatase (Homo sapiens), Q8TCT1; recombinant PHOSPHO1, absorbance phosphatase assay; inhibition, % at 13.3 µM; 1.1% of 290,000 active; in the data active means inhibition above about 60%
Target sequence (Q8TCT1 whole entry, looked up): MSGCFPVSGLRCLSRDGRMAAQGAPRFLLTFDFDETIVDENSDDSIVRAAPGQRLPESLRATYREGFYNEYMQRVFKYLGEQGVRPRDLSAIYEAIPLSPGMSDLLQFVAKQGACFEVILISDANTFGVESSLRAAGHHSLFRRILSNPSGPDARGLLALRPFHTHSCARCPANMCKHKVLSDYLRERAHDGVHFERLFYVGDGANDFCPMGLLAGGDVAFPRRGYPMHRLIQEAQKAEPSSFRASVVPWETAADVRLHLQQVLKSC
MLLE-PAM2 inh = inhibitors of PABP1 MLLE–PAM2 peptide binding, primary screen, biochemical, fluorescence polarization, FITC-PAM2, GST-MLLE | 0.36% of 360,000 active | inhibition, % at 20 µM; in the data active means inhibition above about 35%, passing the limit was not always enough;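 further: plate controls were DMSO wells with GST-MLLE for no effect and wells lacking GST-MLLE protein for full effect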
PABP FP inh = PABP poly(A) RNA binding inhibitors, primary screen, biochemical, fluorescence polarization, uHTS; Polyadenylate-binding protein 1 (Homo sapiens), P11940; 1% of 290,000 active; inhibition, % at 35 µM;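 further: calls also rest on retests at 20 µM and on dose response follow-up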
CRFR2-BP antag = antagonists of CRF-BP/CRF-R2 complex, primary screen, cell-based, HEK293, calcium dye fluorescence, uHTS | AID 588475, 2011 | inhibition, % at 11.8 µM | 0.59% of 350,000 active | CRF-induced calcium fluorescence;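 active means inhibition of the ligand-induced calcium signal above about 50% at the single tested concentration, limit read from the data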
eIF4H FP inh = human eIF4H binding inhibitors, primary screen, translation initiation inhibitor project, biochemical, uHTS, fluorescence polarization. 0.94% of 290,000 active. inhibition, % at 35 µM. AID 2012, 2009. eIF4H fluorescence polarization binding assay. Eukaryotic translation initiation factor 4H (Homo sapiens), Q15056;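 further: calls also rest on retests at 20 µM and on dose response follow-up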
* hit, by the source's call. Unless noted, how the calls were made is not given here.

CCN(CC)CCCNc1ncnc2ccccc12 was read as PHOSPHO1 block -7.9, MLLE-PAM2 inh 2.9, PABP FP inh 57.2*, CRFR2-BP antag 5.8 and eIF4H FP inh 43.6.
`O=[N+]([O-])c1ccc(/C=N/N/C(=N/c2ccccn2)c2ccccn2)cc1` gave PHOSPHO1 block -45.6, MLLE-PAM2 inh 25.3, PABP FP inh 6.7, CRFR2-BP antag 6.2 and eIF4H FP inh -0.8.
`O=C(CSc1cccc[n+]1[O-])c1cc2ccccc2o1` gave PHOSPHO1 block 79.4*, MLLE-PAM2 inh 23.3, PABP FP inh 7.2, CRFR2-BP antag 16.9 and eIF4H FP inh 3.4.
COc1ccc(C(C)(C)C)cc1NC(=S)NCCN1CCOCC1 was read as PHOSPHO1 block 26.2, MLLE-PAM2 inh 5.3, PABP FP inh 57.3*, CRFR2-BP antag -4.7 and eIF4H FP inh -1.7.
Screening COc1ccc(S(=O)(=O)NCc2ccc3c(c2)cc(C)n3C)cc1 returned PHOSPHO1 block 15.2, MLLE-PAM2 inh 48.6*, PABP FP inh 74.4*, CRFR2-BP antag -25.1 and eIF4H FP inh 64.2*.
For Cc1[nH]c2ccccc2c1Cc1n[nH]c(=S)o1 the results were PHOSPHO1 block 90.4*, MLLE-PAM2 inh -81.1, PABP FP inh -3.0, CRFR2-BP antag 3.3 and eIF4H FP inh -2.9.
For CCOC(=O)Cc1csc(NC(=O)c2sc3nc4cc(C)ccc4cc3c2N)n1 the results were PHOSPHO1 block -7.9, MLLE-PAM2 inh 23.1, PABP FP inh active, CRFR2-BP antag -58.3 and eIF4H FP inh inconclusive.
For Cn1c(N)c(C(=O)COC(=O)CNC(=O)c2ccccc2Cl)c(=O)n(C)c1=O the results were MLLE-PAM2 inh 2.5 and CRFR2-BP antag 6.4.
`O=C(NCC1CC1)C1Cc2c(-c3ccc4c(c3)OCO4)ccnc2O1` (stereo not drawn) gave MLLE-PAM2 inh 3.2.
`Cc1ccc2c(=O)n3c(nc2c1)C(CC(C)C)NC(=O)c1cccnc1-3` (stereo not drawn) gave MLLE-PAM2 inh 14.8 and CRFR2-BP antag 13.2.
Screening c1ccc(-c2sc3ccccc3c2-c2ccc(OCCN3CCCC3)cc2)cc1 returned MLLE-PAM2 inh -5.0 and CRFR2-BP antag 0.0.
Screening Cc1cccc(OCC(=O)N(Cc2ccc(F)cc2)C2CCS(=O)(=O)C2)c1C (stereo not drawn) returned PHOSPHO1 block 7.9, MLLE-PAM2 inh -5.8, PABP FP inh 6.8, CRFR2-BP antag -9.9 and eIF4H FP inh -0.1.
Screening CC(C)CNc1ncnc2c1ncn2[C@H]1CN(Cc2ccc3c(c2)OCO3)C[C@@H](CO)O1 returned MLLE-PAM2 inh -0.2.
Screening COc1cc(/C=C2\CCCc3c2nc2ccccc2c3C(=O)O)cc(OC)c1O returned PHOSPHO1 block 37.7, MLLE-PAM2 inh 18.0, PABP FP inh 28.6, CRFR2-BP antag 4.4 and eIF4H FP inh 29.1.
Screening Cc1ccc(Cc2cnc(NC(=O)c3ccco3)s2)cc1 returned PHOSPHO1 block 11.5, MLLE-PAM2 inh -6.4, PABP FP inh -2.2, CRFR2-BP antag -20.0 and eIF4H FP inh -7.8.
`Cc1cc2ccccc2n1CCNC(=O)COc1ccccc1` gave PHOSPHO1 block 22.1, MLLE-PAM2 inh 15.5, PABP FP inh 115.2*, CRFR2-BP antag -0.5 and eIF4H FP inh 107.6.
For O=C(NC(=S)Nc1cccnc1)c1cccs1 the results were PHOSPHO1 block 24.8, MLLE-PAM2 inh 39.2*, PABP FP inh -2.3, CRFR2-BP antag -2.2 and eIF4H FP inh 3.6.
For Cc1c(Br)cccc1NC(=O)C1(C)CCN1Cc1ccccc1OC(F)F (stereo not drawn) the results were MLLE-PAM2 inh 1.2.
Cc1cc2nc(C)n(CCCNC(=O)Nc3ccc(C#N)cc3)c2cc1C was read as PHOSPHO1 block 60.1*, MLLE-PAM2 inh 2.3, PABP FP inh 4.7, CRFR2-BP antag -24.7 and eIF4H FP inh -7.8.
Screening COc1cc(/C=C/C(=O)Nc2cc(S(=O)(=O)N3CCOCC3)ccc2N2CCCC2)cc(OC)c1OC returned PHOSPHO1 block -65.2, MLLE-PAM2 inh 39.8*, PABP FP inh -4.9, CRFR2-BP antag 1.2 and eIF4H FP inh -6.6.
`Cc1ccc2c(c1)N(C)/C(=C/c1cccc[n+]1C)S2` gave PHOSPHO1 block -1.4, MLLE-PAM2 inh -144.8, PABP FP inh 64.0*, CRFR2-BP antag -6.8 and eIF4H FP inh 5.7.
For O=C(CSc1nncn1-c1ccccc1)Nc1ccc(N2CCOCC2)cc1 the results were PHOSPHO1 block 86.9*, MLLE-PAM2 inh -18.4, PABP FP inh -5.4, CRFR2-BP antag 12.8 and eIF4H FP inh -6.8.
Screening CCOC(=O)C1(C)/C(=N/Nc2ccccc2Cl)C(=O)C(=O)N1c1ccccc1 (stereo not drawn) returned PHOSPHO1 block 92.4*, MLLE-PAM2 inh 0.6, PABP FP inh 20.3, CRFR2-BP antag 18.5 and eIF4H FP inh -9.1.
Screening CC(C)C[C@@H](CNCC(=O)[C@H](CC(C)C)NC(=O)c1[nH]cnc1C(=O)N[C@@H](C)CN)NC(=O)c1nc[nH]c1C(=O)N[C@@H](CC(=O)O)C(=O)O returned MLLE-PAM2 inh 9.0 and CRFR2-BP antag 18.2.
`COc1ccc2[nH]c3c(c2c1)CCN1C(=O)C(CC(=O)NCCc2ccccn2)C[C@H](C(=O)N(C(C)C)C(C)C)[C@@]31C` (stereo partly drawn) gave MLLE-PAM2 inh 0.3 and CRFR2-BP antag 69.9*.
CCc1sc(C(=O)NCCc2ccc(S(N)(=O)=O)cc2)cc1C was read as PHOSPHO1 block 14.6, MLLE-PAM2 inh 4.1, PABP FP inh 10.5, CRFR2-BP antag -0.2 and eIF4H FP inh 10.9.
Screening CC(C(=O)Nc1ccc(C(=O)O)c(O)c1)N1C(=O)/C(=C\c2ccco2)SC1=S (stereo not drawn) returned PHOSPHO1 block -47.1, MLLE-PAM2 inh -15.1, PABP FP inh 86.8*, CRFR2-BP antag -0.5 and eIF4H FP inh 100.1*.
COc1ccc(/C=C(\NC(=O)c2ccccc2)C(=O)N/N=C/c2cccnc2)cc1 was read as PHOSPHO1 block 1.5, MLLE-PAM2 inh -6.0, PABP FP inh 2.4, CRFR2-BP antag 6.0 and eIF4H FP inh 12.3.
CCN(C(=O)COC(=O)c1cc2ccccc2cc1O)C1CCS(=O)(=O)C1 (stereo not drawn) was read as PHOSPHO1 block 20.1, MLLE-PAM2 inh 2.7, PABP FP inh 4.6, CRFR2-BP antag -9.5 and eIF4H FP inh -12.9.
`CCNC(=O)C1(C)CCN(Cc2noc(-c3c(C)noc3C)n2)C1` (stereo not drawn) gave MLLE-PAM2 inh 1.1.
`COc1ccc(N=C(C)C2C(=O)c3ccccc3C2=O)cc1` gave MLLE-PAM2 inh 3.0.
